Source: PubChem (National Center for Advancing Translational Sciences (NCATS))
Most compounds without a hit are left out; they make up all but 5.8% or so of the library.
PINK1 modulator: PINK1 expression modulation | PINK1 immunofluorescence, high-content cytometry, 24 h | Potency, µM (top dose mostly 76.6 µM), hits mostly activators | 0.2% of 410,000 active; active means well fitted activation curve with a large enough effect; inconclusive means small, poorly fitted or top-dose-only effect; cell line not stated here; further: nearly all actives have a fitted effect of over 65% in size
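PINK1 protein level read as immunofluorescence by microplate cytometer in a fixed, stained stable cell line after 24 h exposure to five compound concentrations, with CCCP as control.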
KB-V1 cytotox: KB-V1 MDR subline cytotoxicity; KB-V1 MDR cells viability, CellTiter-Glo, 72 h; Potency, µM (top dose mostly 46.1 µM), hits mostly cytotoxic; 3.4% of 400,000 active; further: nearly all actives have a fitted effect of over 60% in size
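Cytotoxicity toward P-gp-expressing KB-V1 cells was determined as loss of CellTiter-Glo luminescence after 72 h at 37 degrees C. Compounds were tested in quantitative HTS format across a concentration range, with curves fitted to normalized data.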
12-LOX inh: blocks human arachidonate 12S-lipoxygenase; purified 12hLO, xylenol orange hydroperoxide absorbance; AID 1671190; 1.1% of 580,000 active; P18054; Potency, µM (series often up to 108 µM), most hits filed as inhibitors
Target sequence (P18054 whole entry, looked up): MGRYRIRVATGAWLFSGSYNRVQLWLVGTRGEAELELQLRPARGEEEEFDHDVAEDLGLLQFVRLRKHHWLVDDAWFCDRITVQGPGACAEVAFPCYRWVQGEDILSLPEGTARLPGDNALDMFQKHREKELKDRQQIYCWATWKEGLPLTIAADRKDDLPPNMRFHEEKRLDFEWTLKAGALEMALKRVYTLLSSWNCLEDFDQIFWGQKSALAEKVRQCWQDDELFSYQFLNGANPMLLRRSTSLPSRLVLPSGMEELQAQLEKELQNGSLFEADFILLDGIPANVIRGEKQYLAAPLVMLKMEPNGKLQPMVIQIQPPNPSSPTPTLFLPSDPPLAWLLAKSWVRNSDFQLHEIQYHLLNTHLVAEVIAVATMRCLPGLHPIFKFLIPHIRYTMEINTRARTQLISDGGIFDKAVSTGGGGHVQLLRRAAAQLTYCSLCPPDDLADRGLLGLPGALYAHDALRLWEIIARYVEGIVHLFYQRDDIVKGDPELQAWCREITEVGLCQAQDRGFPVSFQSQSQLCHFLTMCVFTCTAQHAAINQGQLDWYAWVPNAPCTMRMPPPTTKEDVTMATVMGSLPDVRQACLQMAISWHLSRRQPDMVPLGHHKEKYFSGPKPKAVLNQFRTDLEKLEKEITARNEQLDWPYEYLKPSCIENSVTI
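Purified human 12hLO at 150 nM in 25 mM Hepes, 0.01% Triton X-100, pH 7.0, preincubated 15 min at room temperature with compound. Reaction started with 40 uM arachidonic acid, 30 min at room temperature. Hydroperoxide measured by Fe-xylenol orange, 573/405 nm absorbance ratio.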
MCF10A rereplic: DNA re-replication induction in MCF 10a cells; AID 624296; 2.9% of 350,000 active; Potency, µM (highest dose often 46.1 µM), usual class: activators; MCF 10A DNA re-replication, Hoechst nuclear intensity, 48 h; further: nearly all actives have a fitted effect of over 50% in size
KB-3-1 tox: kills parental KB-3-1 adenocarcinoma cells. 1.4% of 400,000 active. KB-3-1 viability, CellTiter-Glo ATP luminescence, 72 h. Potency, µM (titrated, usually from 46.1 µM), usual class: cytotoxic; further: nearly all actives have a fitted effect of over 60% in size
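72 h, 37 °C compound treatment of KB-3-1 parental cells; CellTiter-Glo added, 10 min, luminescence read. Data corrected against DMSO-only plates and normalized before curve fitting.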
SW480 rerep: DNA re-replication induction in SW480 cells | SW480 DNA re-replication, Hoechst DNA content imaging, 48 h | Potency, µM (titrated, usually from 46.1 µM), actives largely listed as activators | 1.8% of 340,000 active | AID 624297; further: nearly all actives have a fitted effect of over 55% in size
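Image-based DNA-content assay: after two days of treatment, nuclei were labelled with the DNA dye Hoechst and imaged, and hits were compounds raising the count of nuclei showing high fluorescence intensity.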
Hits are given with their value; i = inactive; ? = inconclusive; nt = no result shown; [ ] = remark or other dose. Unless noted, the call rests on the fitted dose curve; in most records, active means well fitted curve in the direction sought with a large enough effect; inconclusive means small, poorly fitted or top-dose-only effect, or another doubt; inactive means no such curve, though single readings can be large; an effect the other way counts as inactive or inconclusive.

SMILES	PINK1 modulator	KB-V1 cytotox	12-LOX inh	MCF10A rereplic	KB-3-1 tox	SW480 rerep
COc1ccc(/C=C/C(=O)Sc2ccc(C)cc2)cc1	nt	nt	i	nt	nt	nt
COc1cc2nc(SCc3ccc(C(F)(F)F)cc3)n(Cc3cccs3)c(=N)c2cc1OC	nt	i	i	i	i	i
CCOc1cc(C(=S)N2CCCC2)ccc1O	i	i	?	?	i	i
COc1ccc(Cl)cc1NC(=O)CN1C(=O)NC(Cc2c[nH]c3ccccc23)C1=O (stereo unspecified)	i	20.6µM	i	i	?	i
Cc1ccc(C)c(NC(=O)CCc2c[nH]c3ccccc23)c1	nt	nt	i	nt	nt	nt
COc1ccc2ccc3c(c2c1)N=C[C@]1(O3)N(C)c2ccccc2C1(C)C	i	?	?	18.4µM	i	14.6µM
COc1ccc(-c2c(-c3ccsc3)oc3ccc(N4CCOCC4)cc23)cn1	i	i	i	18µM	i	i
O=C(NCc1cccs1)C1CC(c2ccc(Cl)c(Cl)c2)=NO1 (stereo unspecified)	i	i	i	2.31µM	i	i
Cc1ccc(C)c(N2CCN(C(=O)c3ccc4c(c3)c(C)c(C)n4C)CC2)c1	i	i	i	5.2µM	?	?
O=C1/C(=C/c2ccccc2F)CCc2ccccc21	nt	nt	3.16µM	nt	nt	nt
COc1cc(OC)c(NS(=O)(=O)c2ccc(Cl)c(C(=O)OC(C)C(=O)N3CCCC3)c2)cc1Cl (stereo unspecified)	i	2.3µM	i	?	16µM	i
COc1ccc(C(NC(=O)/C=C/c2ccco2)c2ccc(OC)c(OC)c2)cc1 (stereo unspecified)	i	i	45µM	i	i	i
CC1CCc2nc(N)c(C#N)c(-c3ccc(F)cc3)c2C1 (stereo unspecified)	nt	nt	i	nt	nt	nt
Cc1cccc(Nc2nc(CC(=O)O)cs2)c1	i	i	i	i	i	i
CC1CCCC=CC2CC(OC(=O)CN(C)C)CC2C(O)C=CC(=O)O1 (stereo unspecified)	i	?	i	?	0.0082µM	?
Cc1cc(NC(=O)CSc2nccn2-c2cccc(Cl)c2)on1	nt	nt	i	nt	nt	nt
CCc1cccc2c1NC(=O)C2(O)CC(=O)c1ccc(Br)cc1 (stereo unspecified)	nt	nt	i	nt	nt	nt
CNC(=S)N1N=C(c2ccc(C)cc2)CC1c1cc(OC)ccc1OC (stereo unspecified)	i	?	i	?	12µM	?
COC(=O)c1cc(-c2cccc(OC)c2)nc2ccccc12	nt	nt	i	nt	nt	nt
CCc1nnc(NC(=O)c2oc3cc(C)c(C)cc3c2C)s1	i	i	i	i	?	0.517µM
Cc1occc1C(=O)NCc1nc(-c2ccccc2)no1	i	i	i	i	i	i
Cc1cc(NC(=O)c2c(F)cccc2Cl)n(-c2nc3ccccc3[nH]2)n1	?	i	i	10µM	i	i[9.22 µM]
O=C(c1cccnc1OC1CCN(C(=O)C2CC2)C1)N1CCCCC1 (stereo unspecified)	nt	nt	i	nt	nt	nt
CC(C)n1nc(C(=O)Nc2ccc(S(=O)(=O)C(F)F)cc2)c2ccccc2c1=O	nt	nt	i	nt	nt	nt
COc1ccc(S(=O)(=O)N2CCOCC2)cc1NC(=O)c1ccc(Cl)cc1	i	i	i	i	i	0.23µM
SMILES	PINK1 modulator	KB-V1 cytotox	12-LOX inh	MCF10A rereplic	KB-3-1 tox	SW480 rerep
Cc1ccc(S(=O)(=O)/N=C(/Nc2ccc([N+](=O)[O-])cc2)c2ccccc2)cc1	i	?	44.7µM	?	?	i
CC(C)n1nc(OC(C)(C)C(=O)NCCOc2ccccc2)c2cc(CN3CCOCC3)ccc21	nt	nt	i	nt	nt	nt
O=C(N/N=C/c1cccc(O)c1)c1ccc(NC(=O)C2CCCCC2)cc1	i	i	i	i	i	i
Cc1ccc(CNC(=O)C2CCC(=O)N2Cc2ccc(F)cc2)cc1 (stereo unspecified)	i	i	i	i	i	i
COc1cccc2sc(NC(=O)c3ccc(Br)s3)nc12	i	i	i	i	i	i
CCC1CCCCN1C(=O)Cn1c(=O)n(-c2cc(C)cc(C)c2)c(=O)c2sccc21 (stereo unspecified)	nt	nt	i	nt	nt	nt
O=C(Nc1cccc(NC(=O)c2ccco2)c1)c1ccc2c(c1)OCO2	i	12.6µM	i	i	i	i
O=C(NCC(c1cccs1)N1CCOCC1)c1ccccc1NS(=O)(=O)c1ccc(Cl)c([N+](=O)[O-])c1 (stereo unspecified)	?	?	i	15µM	i	i
COc1ccc(-c2c(C)[nH]n3c(=O)c(Cc4ccccc4)c(C)nc23)cc1	i	16.4µM	i	i	?	?
CCc1nc2c(OCc3ccc(Cl)cc3Cl)cccn2c1N(C=O)Cc1ccc(OC)cc1	i	18µM	i	nt	?	nt
COc1ccc(CN2CCCCCC2)cc1OC	i	i	2µM	i	i	i
CCCCCn1cnc2c(sc3nc4c(cc32)CSC(C)(C)C4)c1=O	i	15µM	i	i	i	i
CC(=O)c1cc2ccc(O)cc2oc1=O	i	i	i	21µM	i	18µM
Cc1noc(C)c1C(=O)OCC(=O)Nc1cccc(S(=O)(=O)N(C)C)c1	i	i	i	i	i	i
C1=C(CCNc2ncnc3c2[nH]c2ccccc23)CCCC1	?	?	?	?	5.2µM	i
O=C(N/N=C/c1sc(=O)[nH]c1-[n+]1ccccc1)c1ccccc1[O-]	i	i	i	i	i	i
O=C(NC(=S)Nn1cnnc1)c1ccccc1Cl	i	i	?	i	i	i
CCc1ccc(NC(=S)N2CCC(NC(=O)c3ccccc3OC)CC2)cc1	i	i	?	i	i	i
CCCCCC1(C)NC(=S)N(c2ccccc2)N1 (stereo unspecified)	i	i	0.79µM	i	i	i
Cc1ccc(S(=O)(=O)N2CCOCC2)s1	i	i	i	i	i	i
CCOCCCNC(=S)Nc1ccc2nc(N3CCCC3)cc(C)c2c1	i	7.31µM	i	i	i	i
CCn1ncc(CN2CC[C@@H]3C(=O)NCCCCCCN(Cc4ccncc4)[C@@H]3C2)c1C	nt	nt	i	nt	nt	nt
C=CCn1cc2c3c(cccc31)[C@H](CC(C)C)N[C@H](C(=O)NC1CCC1)C2	nt	nt	i	nt	nt	nt
COc1ccccc1Cn1c(=S)[nH]c2cc(C(=O)N3CCCC3)ccc2c1=O	i	i	44.7µM	i	i	i
O=C(Nc1ccccc1Cl)C12CC3CC(CC(C3)C1)C2	nt	nt	i	nt	nt	nt
COC(=O)c1cc(OCc2cccc(Br)c2)cc(C(=O)OC)c1	nt	nt	i	nt	nt	nt
N#Cc1c(C(F)(F)F)cc(-c2ccccc2)nc1SCc1ccccc1	nt	nt	i	nt	nt	nt
Cc1cc(N2C(=O)C(O)=C(C(=O)c3cc4ccccc4o3)C2c2ccc(Cl)cc2)no1 (stereo unspecified)	i	i	39.8µM	i	i	i
CCOc1cccc2sc(NC(=O)CCS(=O)(=O)c3ccccc3)nc12	i	?	nt	21µM	?	21µM
Clc1ccc(CN2CCN(c3ncnc4scc(-c5cccs5)c34)CC2)cc1	i	13µM	i	?	?	i
